{"source": "PubChem BioAssay AID743172", "about": "(National Center for Advancing Translational Sciences (NCATS), 2013)", "note": "Several values for one entry are separate records, joined by “and”; a condition that tells them apart may be missing. Identical values can stand only once. Records with an inconclusive call do not appear. Activity calls are given as the source filed them. Calls follow the shape of the dose curve; as a rule, active = well fitted activation curve with a large enough effect; inconclusive = small, poorly fitted or top-dose-only effect; inactive = no such curve, though single readings can be large or run the other way.", "data": [{"assay": "Extended Characterization of HPGD Inhibitors: PGE2 Assay in LNCaP Cells", "settings": "PGE2 HTRF level, 16 h; series mostly up to 100 µM", "excerpt": "The central role of HPGD is to inactivate prostaglandins such as prostaglandin E2 (PGE2) or prostaglandin D2 (PGD2). These prostaglandins are involved in a number of processes, including inflammation, differentiation, and cellular signaling, which makes HPGD an important target for pharmacological intervention. A number of prostaglandins of particular biological interest have been identified as substrates of HPGD. […] Over-production of PGE2 has been reported to promote tumor-associated neovascularization, cell proliferation, and tumor growth. […] In this orthogonal assay, we set out to measure if compounds were able to increase PGE2 production NIH Chemical Genomics Center [NCGC] NIH Molecular Libraries Probe Centers Network [MLPCN] MLPCN Grant: MH084681 Assay Submitter (PI): Structural Genomics Consortium\nA549 cells, LNCaP cells or media were dispensed in 384-well plates (ProxiPlate-384 Plus, PerkinElmer, Shelton, CT) at 5,000 cells/9.9 uL/well using a CappAero384 multichannel pipette (Odense, Denmark). Separately on the plate, 10 uL of PGE2 calibration standards at a starting assay concentration of 5,000 pg/mL (1:2 dilution, 12-points, n = 1, prepared in media, Cisbio, Bedford, MA) were dispensed. Compounds (100 nL, final concentration range from 41.9 nM to 100 uM) were transferred using an ATS Acoustic Liquid Dispenser (EDC Biosystems, Fremont, CA). After being mixed using an automated liquid handler (CyBio, Jena, Germany), samples were incubated (37 deg C, 5% CO2, under a humidified atmosphere) for 16 hours. PGE2 labeled conjugates were added to each well, first 5 uL of PGE2-d2, followed by 5 uL of anti-PGE2-cryptate, centrifuged (1,500 rpm, 15 sec) and incubated (RT, protected from light) for 5 hours. Time-resolved fluorescence intensity (320 nm excitation, 615 and 665 nm emission) was measured using an Envision plate reader (PerkinElmer). Data was expressed as the ratio of 665 nm/615 nm emissions. Concentration (pg/mL) of samples were calculated from a 4-parameter logistic calibration curves of the PGE2 standards.", "values": [{"smiles": "O=[N+]([O-])c1ccc(CSc2nc3ncc(Br)cc3[nH]2)cc1", "Potency": "2.22 µM (active)"}, {"smiles": "Clc1ccc(CSc2nc3ncc(Br)cc3[nH]2)cc1Cl", "Potency": "22.2 µM (active)"}, {"smiles": "Cc1cccc(-n2cnc3cc(C(=O)N4CCCC(C(F)(F)F)C4)ccc32)c1", "note": "(stereo not given)", "Potency": "1.76 µM (active)"}, {"smiles": "c1ccc(-n2cc(-c3nnc4n3CCCCC4)cn2)cc1", "Potency": "inactive"}, {"smiles": "Cc1cc(-c2nnc3n2CCCCC3)c(C)n1-c1ccc([N+](=O)[O-])cc1", "Potency": "2.22 µM (active)"}, {"smiles": "COc1ccc(-n2cnc3cc(C(=O)N4CCCCC4)ccc32)cc1", "Potency": "0.884 µM (active)"}, {"smiles": "N#Cc1ccccc1CNc1nc2ncc(Br)cc2[nH]1", "Potency": "inactive"}, {"smiles": "CC(C)(C)n1cnc2cc(C(=O)N3CCCCC3)ccc21", "Potency": "0.884 µM (active)"}, {"smiles": "CC(C)(C)c1ccc(-n2cnc3cc(C(=O)N4CCCCC4)ccc32)cc1", "Potency": "4.43 µM (active)"}, {"smiles": "O=C(c1ccc2c(c1)ncn2-c1cccc(Cl)c1)N1CCCCC1", "Potency": "0.222 µM (active)"}, {"smiles": "Cc1cccc(-n2cnc3cc(C(=O)NC4CCCCC4)ccc32)c1", "Potency": "22.2 µM (active)"}, {"smiles": "Cc1cccc(-n2cnc3cc(C(=O)N4CCCCCC4)ccc32)c1", "Potency": "1.76 µM (active)"}, {"smiles": "O=[N+]([O-])c1ccccc1CSc1nc2ncc(Br)cc2[nH]1", "Potency": "0.352 µM (active)"}, {"smiles": "Brc1cnc2nc(SCc3ccncc3)[nH]c2c1", "Potency": "4.43 µM (active)"}, {"smiles": "Cc1cc(-c2nnc3n2CCCCC3)c(C)n1-c1cccc(Cl)c1", "Potency": "0.558 µM (active)"}, {"smiles": "N#Cc1cccc(CSc2nc3ncc(Br)cc3[nH]2)c1", "Potency": "35.2 µM (active)"}, {"smiles": "Cc1cccc(-n2cnc3cc(C(=O)N4CCCC4)ccc32)c1", "Potency": "55.8 µM (active)"}, {"smiles": "O=C(c1ccc2c(c1)ncn2-c1cccc(C(F)(F)F)c1)N1CCCCC1", "Potency": "2.8 µM (active)"}, {"smiles": "Cc1cc(-c2nnc3n2CCCC3)c(C)n1-c1ccccc1", "Potency": "7.03 µM (active)"}, {"smiles": "Cc1ccc(-n2c(C)cc(-c3nnc4n3CCCCC4)c2C)cc1", "Potency": "0.702 µM (active)"}, {"smiles": "Cc1cc(-c2nnc3n2CCCCC3)c(C)n1-c1ccc(Br)cc1", "Potency": "2.8 µM (active)"}, {"smiles": "CCOC(=O)c1ccc(-n2cnc3cc(C(=O)N4CCCCC4)ccc32)cc1", "Potency": "inactive"}, {"smiles": "Cc1cccc(-n2cnc3cc(C(=O)N4CCCCC4)ccc32)c1", "Potency": "702 nM (active) and 884 nM (active)"}, {"smiles": "Cc1cccc(-n2cnc3cc(C(=O)N4CCC(Cc5ccccc5)CC4)ccc32)c1", "Potency": "inactive"}, {"smiles": "Cc1cccc(-n2cnc3cc(C(=O)N4CCC(C#N)CC4)ccc32)c1", "Potency": "inactive"}, {"smiles": "O=C(c1ccc2c(c1)ncn2-c1ccc(Cl)cc1)N1CCCCC1", "Potency": "0.884 µM (active)"}, {"smiles": "FC(F)(F)c1ccc(-c2nc(-c3nnc4n3CCCCC4)c(C(F)(F)F)o2)cc1", "Potency": "inactive"}, {"smiles": "CC(C)c1cccc(-n2cnc3cc(C(=O)N4CCCCC4)ccc32)c1", "Potency": "2.8 µM (active)"}, {"smiles": "O=[N+]([O-])c1cccc(CSc2nc3ncc(Br)cc3[nH]2)c1", "Potency": "inactive"}, {"smiles": "O=C(c1ccc2c(c1)ncn2-c1ccccc1)N1CCCCC1", "Potency": "0.28 µM (active)"}, {"smiles": "Clc1ccc(CSc2nc3ncc(Br)cc3[nH]2)cc1", "Potency": "14 µM (active)"}, {"smiles": "Clc1cccc(CSc2nc3ncc(Br)cc3[nH]2)c1", "Potency": "44.3 µM (active)"}, {"smiles": "N#Cc1ccc(CSc2nc3ncc(Br)cc3[nH]2)cc1", "Potency": "22.2 µM (active)"}, {"smiles": "Clc1ccccc1CSc1nc2ncc(Br)cc2[nH]1", "Potency": "44.3 µM (active)"}, {"smiles": "Brc1cnc2nc(SCc3ccccn3)[nH]c2c1", "Potency": "11.1 µM (active)"}, {"smiles": "Cc1cc(-c2nnc3n2CCCCC3)c(C)n1-c1cccc(C#N)c1", "Potency": "1.76 µM (active)"}, {"smiles": "CC(C)(C)c1ccc(CSc2nc3ncc(Br)cc3[nH]2)cc1", "Potency": "35.2 µM (active)"}, {"smiles": "CCOC(=O)c1ccc(-n2c(C)cc(-c3nnc4n3CCCCC4)c2C)cc1", "Potency": "14 µM (active)"}, {"smiles": "Brc1cnc2nc(SCc3cccnc3)[nH]c2c1", "Potency": "7.03 µM (active)"}, {"smiles": "Cc1cc(-c2nnc3n2CCCCC3)c(C)n1-c1ccc(F)cc1", "Potency": "3.52 µM (active)"}]}]}
